Assay results as given in PubChem BioAssay.

Experiment: binders of probe aFGF10 on microarray, primary screen, stem cell growth factor project, biochemical, small-molecule microarray, fluorescence 635/667 (AID 1071);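 also: score merges 667 nm spot intensity and signal to noise from triplicate slides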
Settings: higher = more signal

| Compound | composite z-score |
| --- | --- |
| COC(=O)C(CC#Cc1ccc2c(c1)[C@]1(C(=O)N2)[C@H](C(=O)N2CCN(c3ncccn3)CC2)[C@H]2C(=O)O[C@H](c3ccccc3)[C@H](c3ccccc3)N2[C@@H]1c1ccc(OCCO)cc1)C(=O)OC | 0.554 |
| COCCOC(=O)N1C(=O)[C@@]2(c3cc(C#CC4=CCCCC4)ccc31)[C@H](c1ccccc1OCCO)N1[C@H](c3ccccc3)[C@H](c3ccccc3)OC(=O)[C@H]1[C@@H]2C(=O)N1CCCCCCC1 | 0.61 |
| CCOC(=O)C[C@H]1[C@H](OC(=O)c2ccc(C(=O)c3ccccc3)cc2)[C@@H](NC(=O)Cc2ccc(OC)cc2)c2cc(OCCCO)ccc2N1C(=O)c1ccccc1 | 0.172 |
| C=CC[C@@]1(C(=O)N2CCOCC2)N=C(c2ccc(OCCCO)cc2)O[C@@H]1c1ccccc1CN=[N+]=[N-] | 1.01 |
| NC(=O)NCC#Cc1ccc2c(c1)[C@]1(C(=O)N2)[C@H](C(=O)NC[C@H](O)c2ccccc2)[C@H]2C(=O)O[C@H](c3ccccc3)[C@H](c3ccccc3)N2[C@@H]1c1ccc(OCCO)cc1 | 0.852 |
| C=C(COC)/C(=C/C[C@H](OC(=O)c1ccncc1)c1ccccc1OCCO)c1cnc2ccccc2c1 | 1.18 |
| [N-]=[N+]=Nc1ccccc1C[C@]1(C(N)=O)N=C(c2ccc(OCCCO)cc2)O[C@H]1c1ccccc1N=[N+]=[N-] | 1.05 |
| CN1C(=O)C2C=CC(C(O)c3ccccn3)N(N(c3ccccc3)c3ccccc3)C2C1=O (stereo not given) | 0.0491 |
| NCCCCCCNC(=O)[C@@H]1C[C@@H]2C(=O)N[C@@H](CCCCN)C(=O)N2[C@@H]1c1cccc(OCCO)c1 | -0.127 |
| O=C1N(Cc2ccccc2)c2ccccc2[C@@H]2OC(c3ccc(OCCCO)cc3)=N[C@]12Cc1ccccc1 | 0.569 |
| CCCCCCCCCCC(O)C1C=CC2C(=O)N(C)C(=O)C2N1NC(=O)OC(C)(C)C (stereo not given) | -0.293 |
| OCCCC1=CC(c2ccc(CN3CCCC3)cc2)N(Cc2sc3ccccc3c2Cl)CC1 (stereo not given) | 0.828 |
| [N-]=[N+]=Nc1ccccc1[C@@H]1OC(c2ccc(OCCCO)cc2)=N[C@]1(Cc1ccccc1)C(=O)NCC(O)CO (stereo not given in full) | 0.881 |
| C=CCC(OC(C)=O)[C@@H]1[C@@H](N(Cc2cc3ccccc3o2)C(=O)c2ccc(-c3ccccc3)cc2)c2cc(OCCCO)ccc2N1C(=O)c1ccc2ccccc2c1 (stereo not given in full) | -0.0863 |
| Cc1cc(C)c(C(O)C2C=CC3C(=O)N(c4ccccc4)C(=O)C3N2Nc2ccc(C(C)C)cc2)c(C)c1 (stereo not given) | 0.941 |
| COc1cc(OC)c(C(O)C2C=CC3C(=O)N(c4ccccc4)C(=O)C3N2Nc2ccccc2)cc1Br (stereo not given) | 0.208 |
| CO[C@H]1O[C@H](CO)[C@@H](OC(=O)Nc2ccccc2-c2ccccc2)[C@H](OC(=O)Nc2ccc3c(c2)OCO3)[C@H]1OC(=O)Nc1ccc2c(c1)OCO2 | 0.937 |
| CC1CC/C=C\[C@H]2OC34C=CCN(c5ccc(Cl)cc5)C(=O)[C@H]3N(CCCCCO)C(=O)[C@]4(C)C2C(=O)O1 (stereo not given in full) | -1.26 |

| Compound | composite z-score |
| --- | --- |
| CC(C)N1C(=O)c2ccccc2[C@@H](C(=O)NC2CC2)[C@@H]1c1ccc(CO)cc1 | 0.0389 |
| COCCCNC(=O)[C@@]1(Cc2ccccc2CN=[N+]=[N-])N=C(c2ccc(OCCCO)cc2)O[C@H]1c1ccccc1 | 0.891 |
| COc1ccc([Si](C)(C)[C@@H]2[C@@H](CCO)O[C@]3(C(=O)N(Cc4ccc(N5CCCCC5=O)cc4)c4ccccc43)[C@H]2C)cc1 | 0.913 |
| C=C(/C(=C/C[C@@H](OC(C)=O)c1cccc(OCCO)c1)c1cc(C(=O)OC)ccc1OC)C(C)C | 0.451 |
| C=C(COC)C(=O)CC[C@@H](OC(=O)c1cccnc1)c1ccc(OCCO)cc1 | 0.182 |
| CN(C)c1ccc(C(O)C2C=CC3C(=O)N(c4ccccc4)C(=O)C3N2Nc2ccc([N+](=O)[O-])cc2)cc1 (stereo not given) | 0.551 |
| C=C[C@@H](COC(C)=O)N(C(=O)OC(C)(C)C)S(=O)(=O)c1ccc(Br)cc1 | 0.358 |
| CCCC[C@@H](O)C1=C(COc2ccccc2)C[C@H]2C(=O)N(C)C(=O)[C@H]2[C@H]1CO | -0.167 |
| COC(=O)c1ccc([C@H](NC(=O)c2ccco2)[C@]2(C)C[C@H]2C2CCCCC2)cc1 | -0.11 |
| COc1ccc(CN(C2=CC[C@@]3(C(N)=O)C(=O)C(Cl)=C(Cl)C(=O)[C@@]3(C#N)C2)S(=O)(=O)c2ccc(Br)cc2)cc1 | 0.497 |
| COC(=O)c1cn(C[C@@H](Cc2ccccc2)NC(=O)N[C@H](CO)CCc2oc(C(C)=O)c(C(=O)OC)c2C(=O)OC)nn1 | 0.757 |
| CCOC(=O)C[C@H]1[C@H](OC(=O)c2cc3ccccc3oc2=O)[C@@H](NC(=O)c2ccc(-c3ccccc3)cc2)c2cc(OCCCO)ccc2N1C(=O)c1ccccc1 | 0.731 |
| COC(=O)[C@@]1(Cc2ccc(OC)cc2)[C@H]2c3cc(C(=O)N(C)C)n(C[C@H](O)CO)c3C[C@H]2CN1C(=O)c1ccccc1 | 0.504 |
| CC(C)[Si](C#C[Si](C(C)C)(C(C)C)C(C)C)(O[C@H](C)c1cn([C@H](CO)Cc2ccccc2)nn1)C(C)C | 0.215 |
| CCOC(=O)C1=CC[C@@H](c2ccccc2C(F)(F)F)N(S(=O)(=O)c2ccc(C)cc2)[C@H]1c1ccc(C#N)cc1 | 0.692 |
| C[N+](C)(C)CCCC[C@@H]1NC(=O)[C@H]2C[C@@H](C(=O)NCCCCCCN)[C@@H](c3ccc(O)cc3)N2C1=O | 0.575 |
| CC(C)N1CC=CC23O[C@@H]4C=CCOC(=O)[C@@H]4[C@H]2C(=O)N(CCCO)[C@@H]3C1=O (stereo not given in full) | 0.425 |
